# An excerpt weighted towards active compounds, which were near 3.3% of everything screened.
# ABHD5-PLIN5 inh – inhibitors of human ABHD5-perilipin-5 interaction; Q00G26+Q8WTS1; Split G. princeps luciferase complementation, luminescence, 4 h; inhibition, % at 4 µM; 360,000 compounds, 0.78% hits; AID 602281;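 active means inhibition above the mean inhibition across every tested compound plus 3 SD, cut at about 22% in these data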
# Target sequence (Q00G26 whole entry, looked up): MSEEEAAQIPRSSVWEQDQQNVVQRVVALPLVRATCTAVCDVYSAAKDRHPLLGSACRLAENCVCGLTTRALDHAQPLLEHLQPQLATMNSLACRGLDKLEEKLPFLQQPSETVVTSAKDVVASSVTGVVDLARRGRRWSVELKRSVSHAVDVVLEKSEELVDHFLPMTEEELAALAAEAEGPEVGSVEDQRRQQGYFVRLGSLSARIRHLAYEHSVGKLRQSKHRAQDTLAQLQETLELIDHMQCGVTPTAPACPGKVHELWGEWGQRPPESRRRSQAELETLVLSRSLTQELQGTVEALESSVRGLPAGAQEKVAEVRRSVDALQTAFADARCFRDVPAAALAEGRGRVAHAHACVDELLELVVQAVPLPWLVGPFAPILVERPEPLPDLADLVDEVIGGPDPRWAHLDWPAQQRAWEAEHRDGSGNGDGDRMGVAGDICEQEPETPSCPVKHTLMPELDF
# Target sequence (Q8WTS1 whole entry, looked up): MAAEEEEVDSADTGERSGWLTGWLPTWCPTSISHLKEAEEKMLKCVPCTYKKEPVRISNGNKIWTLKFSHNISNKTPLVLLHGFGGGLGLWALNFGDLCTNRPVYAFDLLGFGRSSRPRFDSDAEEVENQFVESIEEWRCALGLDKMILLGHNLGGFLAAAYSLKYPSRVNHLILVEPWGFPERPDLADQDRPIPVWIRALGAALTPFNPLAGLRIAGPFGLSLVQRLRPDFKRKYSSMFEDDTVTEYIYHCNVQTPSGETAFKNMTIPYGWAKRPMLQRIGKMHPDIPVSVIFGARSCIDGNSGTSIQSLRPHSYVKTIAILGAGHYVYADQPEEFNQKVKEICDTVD
# rCAG RNA binder – r(CAG) repeat RNA binding; TO-PRO-1 dye displacement fluorescence; 370,000 compounds, 1.3% hits; inhibition, % at 3 µM;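 active means inhibition above the plate cutoff, the mean of all test compounds on that plate plus 3 SD, cut at about 35% in these data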;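 further: higher means more dye released from RNA so lower well fluorescence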
# NOD2 RIPK2 PPI – blocks binding of human NOD2 to RIPK2; CHO BLA complementation NOD2-RIPK2, CCF4 ratio; 360,000 compounds, 0.38% hits; AID 624267; O43353; inhibition, % at 4.98 µM; in the data active means inhibition above about 21%
# PRMT1 FP inh – blocks human protein arginine methyltransferase 1; AID 652257; inhibition, % at 2.79 µM; recombinant PRMT1, activity-based probe fluorescence polarization; 370,000 compounds, 1.3% hits;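 active means inhibition above about 21% made by adding two undisclosed values, limit read from the data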
# TLR4-MyD88 BLA – blocks binding of human TLR4 to MyD88; O00206+Q99836; HeLa CL3-4 TLR4/MyD88 BLA complementation, FRET ratio; inhibition, % at 8.4 µM; 200,000 compounds, 0.18% hits; AID 861; in the data active means inhibition above about 25%
# TLR9-MyD88 inh – TLR9-MyD88 interaction inhibition. Q9NR96+Q99836. CHO BLA complementation TLR9-MyD88, CCF4 FRET ratio. inhibition, % at 4.98 µM. 340,000 compounds, 0.21% hits. AID 504734;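 active means inhibition above the mean over all tested compounds plus 3 SD, cut at about 21% in these data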
# rCAG binder conf – r(CAG) RNA repeat binding, confirmation. shares compounds with rCAG RNA binder. TO-PRO-1 dye displacement fluorescence. inhibition, % at 3 µM. 4,300 compounds, 70% hits. AID 652065;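 active means inhibition above a per-plate cutoff, the mean inhibition of sample wells plus 3 SD, cut at about 35% in these data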;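 further: loss of TO-PRO-1 fluorescence as compound displaces dye from 1x1 AA loop RNA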
# dCAG dye counter – DNA CAG dye complex inhibition counter-screen; shares compounds with rCAG RNA binder; d(CAG) DNA oligo TO-PRO-1 dye displacement, fluorescence; inhibition, % at 3 µM; 4,300 compounds, 94% hits; AID 652068;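 active means inhibition above its plate's cutoff, the mean test-well inhibition plus 3 SD, cut at about 4.8% in these data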;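 further: hits displace the dye from DNA and so lower well fluorescence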
# DNA CAG DR – counter-screen for rCAG binders: inhibitors of DNA CAG TO-PRO-1 complex. shares compounds with rCAG RNA binder. DNA CAG/GTC duplex TO-PRO-1 dye displacement fluorescence. IC50, µM. 250 compounds, 20% hits. AID 686960; in the data active means IC50 below about 10 µM
# Hits are given with their value; – = inactive; · = no result shown.
SMILES,ABHD5-PLIN5 inh,rCAG RNA binder,NOD2 RIPK2 PPI,PRMT1 FP inh,TLR4-MyD88 BLA,TLR9-MyD88 inh,rCAG binder conf,dCAG dye counter,others
COc1cc(/C=C2\SC(=S)N(C(C(=O)O)c3ccccc3)C2=O)ccc1O (centres undefined),–,43,–,–,·,–,–,8.5,
O=C(NNC(=S)NC1CCCCC1)c1sc2ccccc2c1Cl,–,83.3,–,–,–,–,81.6,53.9,
O=C(O)c1cc(S(=O)(=O)Nc2cc(Cl)ccc2Oc2ccccc2)ccc1O,–,72.2,–,–,·,–,67.4,30.7,
O=C(NC1=N[C@@]2(C=C3CCCCC3n3c(=O)n(-c4ccccc4)c(=O)n32)[C@H](Cc2ccccc2)N1Cc1ccccc1)c1ccccc1 (some centres undefined),·,56,·,–,·,·,53,20,
CCc1nnc(NS(=O)(=O)c2ccc(NC(=S)NC(=O)/C=C/c3ccccc3)cc2)s1,–,87,–,–,–,–,85,50,
O=C(O)c1cccc(N2C(=O)C3C4C=CC(C4=C(c4ccccc4)c4ccccc4)C3C2=O)c1 (centres undefined),–,34.7,–,–,–,·,46.8,11.5,
CN1c2ccccc2C(C)(C)C12CC(c1cccc(S(=O)(=O)N3CCCC3)c1)=NO2 (centres undefined),–,–,–,–,–,–,·,·,
O=C(O)C1=C2C(=O)Nc3cccc(c32)C2(C1)C(=O)Nc1ccccc12 (centres undefined),–,39,–,–,·,–,59,22,
O=C(Nc1ccccc1C(=O)O)c1ccc(Br)c(S(=O)(=O)NCc2ccccc2)c1,–,73,–,–,–,–,61,22,
Cc1onc(-c2ccccc2)c1C(O)c1ccc(F)cc1 (centres undefined),–,–,–,–,·,–,·,·,
O=c1c(O)c(-c2cc(O)c(O)c(O)c2)oc2cc(O)cc(O)c12,–,47,–,54,·,–,56,19,DNA CAG DR=–
COc1ccc2nc(-c3ccco3)c(-c3ccco3)nc2c1,–,58.6,–,63.1,–,–,–,12.9,
Cc1ccc(S(=O)(=O)N2[C@@H](c3cccc(Cl)c3)C(C(=O)O)=CC[C@H]2c2ccc3c(c2)OCO3)cc1,–,67.1,–,–,·,–,69.3,31.1,
O=c1c2ccccc2oc2cc(-c3ccc4[nH]ccc4c3)ccc12,–,35.5,–,–,·,–,–,10.7,
COCCN1C(=O)CCC1(C)C(=O)Nc1c(C)cccc1C (centres undefined),–,–,–,–,·,·,·,·,
Cc1ccnc(NS(=O)(=O)c2ccc(NC(=O)c3cc(-c4ccccc4)nc4ccccc34)cc2)n1,–,45.3,–,–,–,–,55.8,15.9,
O=C1CCCCc2sc(Br)c([N+](=O)[O-])c2N1,–,–,–,–,·,–,·,·,
CC(C)c1nc2sc3c(c2c(=O)[nH]1)CC(C)(C)OC3,–,–,–,–,·,–,·,·,
O=c1c2ccccc2oc2ccccc12,–,–,–,–,·,·,·,·,
Cc1cccc(C(=O)Nc2ccn(C)n2)c1,–,–,–,–,·,–,·,·,
O=C(Nc1ccccc1)c1cccc(C(F)(F)F)c1,–,–,–,–,–,–,·,·,
CCOCCOC(=O)C1=C(C)Nc2ccc(C)cc2S1,–,–,–,–,–,–,·,·,
CCc1cc2c(nc1CC)CCCN2Cc1ccccc1C(F)(F)F,·,–,·,–,·,·,·,·,
CCOc1cc(OCC)cc(C(=O)N2CCC[C@H]2C(=O)N2CCC[C@H]2C(=O)N[C@@H](C)c2ccccc2)c1,–,–,–,–,·,·,·,·,
Cc1nc2c(C(=O)NCCC(C)C)c[nH]n2c(=O)c1Cc1ccccc1F,–,68.8,–,–,–,–,76.2,41.9,
SMILES,ABHD5-PLIN5 inh,rCAG RNA binder,NOD2 RIPK2 PPI,PRMT1 FP inh,TLR4-MyD88 BLA,TLR9-MyD88 inh,rCAG binder conf,dCAG dye counter,others
COC(=O)COc1ccc(C(C2C(=O)CC(C)(C)CC2=O)C2C(=O)CC(C)(C)CC2=O)cc1,–,–,–,–,·,–,·,·,
CCc1nnc(NS(=O)(=O)c2ccc(N/C=C\C(=O)c3ccc4ccccc4c3)cc2)s1,–,70.9,–,–,–,–,85.5,61.0,
CCOC(=O)[C@]12CCCC=C1N(Cc1ccccc1)C(=O)[C@H](CC(=O)NCCc1ccccc1OC)C2,–,–,–,–,·,·,·,·,
Cc1sc2ncn(-n3c(C)ccc3C)c(=O)c2c1C,–,–,–,–,–,–,·,·,
CN1CCN(C(=O)CCCN2C(=O)/C(=C/c3ccccc3)SC2=S)CC1,–,–,–,–,·,–,·,·,
O=C(O)c1cccc(NC(=O)c2ccc(COc3ccc(Cl)cc3)cc2)c1,–,47,–,–,·,–,54,16,
O=C(Nc1ccccc1C(=O)O)c1ccc(Cl)c(S(=O)(=O)N2CCOCC2)c1,–,–,–,–,–,–,·,·,
Oc1ccc(Br)cc1/C=N/NC(=S)NCCc1ccccc1,–,–,–,–,·,–,·,·,
CN(C)c1ccc(/C=N/NC(=O)c2ccc3c(c2)OCO3)cc1,–,–,–,–,·,–,·,·,
O=[N+]([O-])c1ccc(-c2nc(Nc3cccc(O)c3)c3ccccc3n2)cc1,–,48,–,–,·,–,–,13,
CCCCNC(=O)C1(C)CCN1C(=O)c1cccnc1Oc1ccccc1 (centres undefined),–,–,–,–,·,·,·,·,
O=C(/C=C/c1ccccc1)Nc1cc(NC(=O)/C=C/c2ccccc2)cc(C(=O)O)c1,–,75,–,–,·,–,81,52,
Cc1ccc(N2C(=O)CC(N(O)C3CC(=O)N(c4ccc(C)cc4)C3=O)C2=O)cc1 (centres undefined),–,–,–,–,–,–,·,·,
CCCc1nc2nc(C)c(NS(=O)(=O)c3ccc(CC(C)C)cc3)c(=O)n2[nH]1,–,–,–,–,·,–,·,·,
Clc1ccc2nc3c4ccccc4cnn3c2c1,–,–,–,–,–,–,·,·,
CCOc1ccc(-c2csc(NC(=O)c3cccc(N4C(=O)CCC4=O)c3)n2)cc1,–,–,–,–,·,–,·,·,
O=S(=O)(Nc1ncccn1)c1ccc(NC(=S)N2CCN(Cc3ccc(F)cc3Cl)CC2)cc1,–,38.6,–,–,·,–,37.8,11.1,
O=C(N/N=C/c1ccccc1)C(=O)N/N=C/c1ccccc1,–,–,–,–,·,–,·,·,
CCC(=O)Nc1nc2n(n1)C(c1ccc(OC)cc1)C=C(c1ccccc1)N2 (centres undefined),·,·,·,·,–,·,·,·,
CC(C)(C)c1ccc(CC(=O)N2CCC2(C)C(=O)NS(=O)(=O)c2cccc(OC(F)F)c2)cc1 (centres undefined),–,52,–,–,·,·,41,9.7,
C=CCN(C)C(C#Cc1ccccc1)c1ccccc1C(F)(F)F (centres undefined),·,·,·,–,·,·,·,·,
Cc1ccc(S(=O)(=O)N2[C@@H](c3ccc(C(C)(C)C)cc3)C(C(=O)O)=CC[C@H]2c2cccc(Cl)c2)cc1,–,87.8,–,–,·,–,74.8,41.0,
O=C(O)c1ccc(-n2cccc2/C=N\NC(=O)c2cc3cc(Br)ccc3o2)cc1,–,50,–,–,·,–,46,15,
